# According to the supplement of paper PMC8728848:
# About 410 targets per protein were measured; listed, in parts, are those with the strongest signals and a random draw of the rest.
# B1: Pwp3 (Candida glabrata) (protein)
# chain: MGSSHHHHHHSSGLVPRGSHMASKNPVDFTTVCQFPDNFSKKPGFLATTARLGLWITGNSYKELLNYPGTFTLTTQQASTTTPNIQLRGTDLFTTIYGLTVYPLYLLVELQGYFVPTQSGMYTFSLTGSDDAAIIFIGNPSTFPCDAFKTWPQATANDITVTDSINPSRTLYMVKGVAYPLRIAYYNGLGNGVLNAAFTDPSGTKRTDWNGYIWQYDQCSTCTYK
# Tests used:
# Assay in all cases: glycan array binding signal (z-score within array); higher = stronger binding
# Settings in all cases: glycan notation: IUPAC condensed, linker removed
# [1] = biological target: Fuc(a1-2)Gal(b1-4)GlcNAc(b1-3)Gal(b1-4)GlcNAc(b1-2)Man(a1-3)[Fuc(a1-2)Gal(b1-4)GlcNAc(b1-3)Gal(b1-4)GlcNAc(b1-2)Man(a1-6)]Man(b1-4)GlcNAc(b1-4)GlcNAc
# How it was run: (§1)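 Glycan array data were curated from 3228 arrays in the Consortium for Functional Glycomics database and kept only where the protein sequence was available. Glycan names were converted to IUPAC-condensed notation, and columns mapping to the same glycan were averaged. The binding signal is a within-array Z-score, averaged across arrays of the same protein sequence at different concentrations or buffers and across linkers. Negative Z-scores can be read as non-binding.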
# [2] = biological target: Fuc(a1-2)Gal3S(b1-4)GlcNAc
# How it was run: as §1
# [3] = biological target: Fuc(a1-2)[Gal(a1-3)]Gal(b1-3)GlcNAc(b1-6)GalNAc
# How it was run: as §1
# [4] = biological target: Fuc(a1-2)[GalNAc(a1-3)]Gal(b1-3)GlcNAc(b1-3)GalNAc
# How it was run: as §1
# [5] = biological target: Fuc(a1-2)[GalNAc(a1-3)]Gal(b1-4)GlcNAc(b1-2)Man(a1-3)[Fuc(a1-2)[GalNAc(a1-3)]Gal(b1-4)GlcNAc(b1-2)Man(a1-6)]Man(b1-4)GlcNAc(b1-4)GlcNAc
# How it was run: as §1
# [6] = biological target: Fuc(a1-2)[GalNAc(a1-3)]Gal(b1-4)GlcNAc(b1-3)GalNAc
# How it was run: as §1
# [7] = biological target: Fuc(a1-3)[Gal(b1-4)]Glc6S
# How it was run: as §1
# [8] = biological target: Fuc(a1-3)[Gal(b1-4)]GlcNAc(b1-2)Man
# How it was run: as §1
# [9] = biological target: Fuc(a1-3)[Gal(b1-4)]GlcNAc(b1-6)GalNAc
# How it was run: as §1
# [10] = biological target: Gal(a1-4)Gal(b1-4)GlcNAc(b1-2)Man(a1-3)[Gal(a1-4)Gal(b1-4)GlcNAc(b1-2)Man(a1-6)]Man(b1-4)GlcNAc(b1-4)GlcNAc
# How it was run: as §1
# [11] = biological target: Gal(a1-4)Gal(b1-4)GlcNAc(b1-3)Gal(b1-4)Glc
# How it was run: as §1
# [12] = biological target: Gal(b1-3)GalNAc
# How it was run: as §1
# [13] = biological target: Gal(b1-3)GalNAc(b1-4)Gal(b1-4)Glc
# How it was run: as §1
# [14] = biological target: Gal(b1-3)GlcNAc(b1-3)Gal(b1-3)GlcNAc
# How it was run: as §1
# [15] = biological target: Gal(b1-3)[Fuc(a1-4)]GlcNAc
# How it was run: as §1
# [16] = biological target: Gal(b1-4)GlcNAc(b1-2)Man(a1-3)[Gal(b1-4)GlcNAc(b1-2)Man(a1-6)][GlcNAc(b1-4)]Man(b1-4)GlcNAc(b1-4)[Fuc(a1-6)]GlcNAc
# How it was run: as §1
# [17] = biological target: Gal(b1-4)GlcNAc(b1-2)[Gal(b1-4)GlcNAc(b1-4)]Man(a1-3)[Gal(b1-4)GlcNAc(b1-2)Man(a1-6)]Man(b1-4)GlcNAc(b1-4)GlcNAc
# How it was run: as §1
# [18] = biological target: Gal(b1-4)GlcNAc(b1-2)[Gal(b1-4)GlcNAc(b1-6)]Man(a1-6)[GlcNAc(b1-4)][Gal(b1-4)GlcNAc(b1-2)[Gal(b1-4)GlcNAc(b1-4)]Man(a1-3)]Man(b1-4)GlcNAc(b1-4)[Fuc(a1-6)]GlcNAc
# How it was run: as §1
# [19] = biological target: Gal(b1-4)GlcNAc(b1-3)Gal(b1-4)GlcNAc(b1-3)Gal(b1-4)GlcNAc(b1-3)Gal(b1-4)GlcNAc(b1-3)Gal(b1-4)GlcNAc(b1-2)Man(a1-3)[Gal(b1-4)GlcNAc(b1-3)Gal(b1-4)GlcNAc(b1-3)Gal(b1-4)GlcNAc(b1-3)Gal(b1-4)GlcNAc(b1-3)Gal(b1-4)GlcNAc(b1-2)Man(a1-6)]Man(b1-4)GlcNAc(b1-4)GlcNAc
# How it was run: as §1
# [20] = biological target: Gal(b1-6)Gal
# How it was run: as §1
# [21] = biological target: Gal3S(b1-3)GlcNAc
# How it was run: as §1
binder,measurement,setting,value
B1,glycan array binding signal (z-score),[1],-0.363
same,glycan array binding signal (z-score),[2],-0.232
same,glycan array binding signal (z-score),[3],4.02
same,glycan array binding signal (z-score),[4],-0.434
same,glycan array binding signal (z-score),[5],3.9
same,glycan array binding signal (z-score),[6],3.75
same,glycan array binding signal (z-score),[7],5.3
same,glycan array binding signal (z-score),[8],-0.319
same,glycan array binding signal (z-score),[9],-0.516
same,glycan array binding signal (z-score),[10],-0.343
same,glycan array binding signal (z-score),[11],-0.304
same,glycan array binding signal (z-score),[12],-0.038
same,glycan array binding signal (z-score),[13],4.7
same,glycan array binding signal (z-score),[14],0.247
same,glycan array binding signal (z-score),[15],-0.246
same,glycan array binding signal (z-score),[16],-0.02
same,glycan array binding signal (z-score),[17],-1.19
same,glycan array binding signal (z-score),[18],-0.123
same,glycan array binding signal (z-score),[19],3.73
same,glycan array binding signal (z-score),[20],-0.446
same,glycan array binding signal (z-score),[21],-0.36
